# Sampled rows, rich in hits. Any-hit rate of the full collection: about 6.2%.
# S2 tox: cell viability loss in ATXN counter-screen; S2 cells (HEK-293 line with an ATXN2-luciferase reporter) viability, CellTiter-Fluor protease fluorescence, 24 h; AID 651635; Potency, µM (titrated, usually from 56.7 µM), most hits filed as cytotoxic; 400,000 compounds, 0.49% hits; also: nearly all actives have a fitted effect of over 40% in size
# ATXN2 expr inh: reduces ATXN2 reporter expression in HEK-293 cells. HEK-293 ATXN2-luciferase reporter, luminescence, 24 h. Potency, µM (top dose mostly 57 µM), inactives show top-dose activity change, negative = inhibition, most hits filed as inhibitors. 360,000 compounds, 0.72% hits; also: % is scaled to controls: 0 for no effect and ±100 for the full control effect; nearly all actives have a fitted effect of over 55% in size
#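 ATXN2-luciferase reporter cells (luciferase flanked by upstream and downstream ATXN2 gene portions) were treated 24 h at 37 °C with compounds at up to 57 uM. SteadyGlo luminescence gave expression; GF-AFC fluorescence gave viability.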
# HT1080NT lethal: kills 2HG-producing HT-1080-NT fibrosarcoma cells; Potency, µM (top dose mostly 46.1 µM), inactives show at the top dose activity, negative = less viability, actives largely listed as cytotoxic; HT-1080-NT fibrosarcoma viability, CellTiter-Glo ATP luminescence, 48 h; 360,000 compounds, 1.6% hits;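 also: NT is the 2HG producing partner of a matched IDH1 knockdown line; 0% = DMSO-treated cells and -100% = media-only wells without cells; nearly all actives have a fitted effect of over 55% in size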
#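 Luminescent CellTiter-Glo readout after 48 hours of compound exposure at 37 degrees C defined viability of HT-1080-NT cells. Activity was normalized to DMSO wells and cell-free media wells; concentration-response curves were fitted and assigned curve classes.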
# HT1080 IDH1KD tx: kills HT-1080 cells with IDH1 knockdown. HT-1080 IDH1 knockdown viability, ATP luminescence, 48 h. AID 686971. Potency, µM (titrated, usually from 46.1 µM), for inactives: at the highest dose activity, negative = toxicity, most hits filed as cytotoxic. 360,000 compounds, 2% hits;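 also: 0% = DMSO wells and -100% = cell-free medium wells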
#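 Viability of IDH1-knockdown HT-1080 fibrosarcoma cells was assessed by CellTiter-Glo after 48 h at 37 °C with titrated compound; concentration-effect curves were classified by fit quality and response size.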
# KB-3-1 cytotox: KB-3-1 parental cell cytotoxicity; Potency, µM (series often up to 46.1 µM), actives largely listed as cytotoxic; KB-3-1 viability, CellTiter-Glo ATP luminescence, 72 h; 400,000 compounds, 1.4% hits; also: % is scaled to controls: 0 for no effect and ±100 for the full control effect; nearly all actives have a fitted effect of over 60% in size
#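 Cytotoxicity in the drug-sensitive parental line KB-3-1 was scored as loss of CellTiter-Glo luminescence following 72 h incubation with compound. Values come from curve fitting of normalized concentration-response data.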
# KB-V1 cytotox: kills drug-selected multidrug resistant KB-V1 cells. KB-V1 MDR cells viability, CellTiter-Glo, 72 h. Potency, µM (highest dose often 46.1 µM), most hits filed as cytotoxic. 400,000 compounds, 3.4% hits; also: % is scaled to controls: 0 for no effect and ±100 for the full control effect; nearly all actives have a fitted effect of over 60% in size
#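 Cytotoxicity toward P-gp-expressing KB-V1 cells was determined as loss of CellTiter-Glo luminescence after 72 h at 37 degrees C. Compounds were tested in quantitative HTS format across a concentration range, with curves fitted to normalized data.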
# The depositor's hits bear a star; i = inactive; ? = inconclusive; nt = no result shown. Calls follow the shape of the dose curve; as a rule, active = well fitted curve in the direction sought with a large enough effect; inconclusive = small, poorly fitted or top-dose-only effect, or another doubt; inactive = no such curve, though single readings can be large; an effect the other way counts as inactive or inconclusive. Potency is read from the fitted curve at half-maximal effect.
SMILES,S2 tox,ATXN2 expr inh,HT1080NT lethal,HT1080 IDH1KD tx,KB-3-1 cytotox,KB-V1 cytotox
CCCOC(=O)c1ccc(Oc2cn[nH]c2-c2ccc(OC)cc2O)cc1,?,?,21µM*,18µM*,?,?
Cc1ccsc1CN1CCc2nc(Nc3ccccc3)ncc2C1,i,16%,nt,nt,?,i
O=C(NCCc1cn2ccccc2n1)c1cc(COc2ccc3ncccc3c2)on1,?,?,-4%,-28%,?,8.2µM*
CC1(C)N=C(N)N=C(N)N1c1ccc(Oc2ccc(Cl)cc2)c(Cl)c1,?,?,2.3µM*,1.3µM*,0.73µM*,i
O=c1cc(/C=C/c2ccc([N+](=O)[O-])cc2)c2ccccc2[nH]1,nt,nt,nt,nt,i,i
O=C(O)CSCC(=O)NC1CCSC1=O (configuration not stated),i,2%,nt,nt,nt,nt
O=C(c1ccccc1C(=O)N1CCN(c2ccc(F)cc2)CC1)N1CCN(c2ccc(F)cc2)CC1,i,-18%,-7%,-11%,i,9.2µM*
COc1ccc(/C=N\NC(=O)COc2ccccc2Cl)cc1Cn1nc(C)cc1C,?,-31%,?,?,i,i
Cc1ccc(-c2cn3cccnc3n2)cc1NC(=O)c1c(-c2ccccc2Cl)noc1C,i,-16%,-27%,-30%,12µM*,4.6µM*
COC(=O)CSc1c(-c2ccccc2)c2cc(Cl)ccc2[nH]c1=O,i,6%,6%,1%,i,i
Cc1sc2nc(CN3CCCC3)nc(N3CCN(S(=O)(=O)c4cccs4)CC3)c2c1C,?,-21%,?,16µM*,?,18µM*
CN(CC(=O)Nc1cccc(F)c1)C(=O)c1ccc(OCc2ccccc2)cc1,i,nt,-6%,-10%,i,i
O=C(NCc1ccccc1Cl)c1cc(=O)[nH]c2ccc(S(=O)(=O)N3CCCCC3)cc12,i,3%,nt,nt,i,?
COc1cccc(-c2cc(NC=O)c3ncc(-c4cccc(C(=O)NCCN(C)C)c4)n3c2)c1,i,-6%,23µM*,21µM*,i,i
CC(C)CNc1ncnc2c1ncn2[C@H]1CN(CCc2ccccc2)C[C@@H](CO)O1,i,6%,3%,27%,i,i
CC12CCC(=O)C=C1CCC1C2CCC2(C)C(c3csc(N)n3)CCC12 (configuration not stated),?,?,?,?,?,21µM*
COC(=O)c1c(NC(NC(=O)C(C)C)C(Cl)(Cl)Cl)sc2c1CCC2 (configuration not stated),i,-13%,-22%,-26%,i,i
CCOC(=O)c1ccccc1Nc1cn(C(C)=O)c2ccccc12,i,-6%,?,?,5.8µM*,i
Cc1cccc(C(=O)O/N=C(\N)Cc2ccc([N+](=O)[O-])cc2)c1,?,-13%,?,-14%,?,?
CCCCCCN1C[C@@H](O)[C@H](n2cc(-c3ccc(F)cc3)nn2)C[C@@H]1c1ccc(C)cc1,i,-7%,8%,7%,i,i
COc1cc2c(cc1NC(=O)COC(=O)[C@@H](NC(=O)c1ccccc1F)C(C)C)oc1ccccc12,i,19%,4%,9%,i,16µM*
COc1ccc(OCCCCc2c(C)n[nH]c2C)cc1,i,-13%,-2%,1%,i,i
COc1ccc(CNC(=O)C2Cc3cc(S(=O)(=O)N4CCCCCC4)ccc3N2C(C)=O)cc1 (configuration not stated),i,-3%,nt,nt,i,i
O=Nc1ccc(/C=C/c2ccnc3ccccc23)cc1,nt,nt,nt,nt,i,i
Oc1c(Br)cc(Br)cc1/C=N/NC(=S)N[C@H]1CC2C=CC1C2 (some centres not stated),i,?,?,21µM*,?,?
SMILES,S2 tox,ATXN2 expr inh,HT1080NT lethal,HT1080 IDH1KD tx,KB-3-1 cytotox,KB-V1 cytotox
O=C1C=C(NCCc2cc(Br)c(O)c(Br)c2)C(=O)c2ncccc21,?,9.5µM*,?,10µM*,7.3µM*,5.8µM*
Cc1cccc(-c2nc(CN3CCCC(C(=O)NC4CCCCC4)C3)c(C)o2)c1 (configuration not stated),i,-8%,?,?,?,21µM*
C=CCn1c(N)c(C(=O)Nc2cccc(C)c2)c2nc3ccccc3nc21,i,-6%,-9%,?,i,21µM*
COc1cc2nc(Cl)nc(N)c2cc1OC,i,9%,nt,nt,nt,nt
O=[N+]([O-])c1cc(Br)c(Nc2ccccc2)c([N+](=O)[O-])c1,13µM*,nt,?,3.3µM*,?,16µM*
CN(C)CC(C)(C)CNC(=O)c1cnn(-c2nccc(-c3ccc4c(c3)OCO4)n2)c1-c1ccco1,i,nt,nt,nt,nt,nt
O=C(Nc1cc(Cl)cc2c1-c1ccc(Cl)cc1C2O)C(Cl)Cl (configuration not stated),i,-38%,-12%,-26%,?,18µM*
CCCn1c(=O)[nH]c(=O)c2c1nc(-c1ccc(OC(F)F)c(OC)c1)n2CCOC,i,1%,-1%,-2%,i,i
Cc1cc(C)c(-c2csc(Cc3nc(-c4cc5ccccc5oc4=O)cs3)n2)cc1C,i,-21%,-3%,-9%,23µM*,?
C=CCN(c1ccccc1)S(=O)(=O)c1cccc(C(=O)N2CC(C)CC(C)C2)c1 (configuration not stated),?,-13%,-24%,?,?,7.3µM*
O=C(Nc1ccc(Cl)c(C(F)(F)F)c1)Nc1nnc(-c2ccncc2)s1,nt,nt,nt,nt,?,i
Cc1ccc(C)c(CN2CCC3(CCC(CNC(=O)c4ccnn4C)O3)CC2)c1 (configuration not stated),i,nt,nt,nt,nt,nt
COC(=O)C1CN(C(=O)c2ccc(OC(F)F)cc2)c2ccccc2O1 (configuration not stated),?,-4%,7%,13%,i,i
COc1cc(-c2nnc(SCC(=O)N3CCCc4ccccc43)o2)cc(OC)c1OC,?,-8%,nt,nt,i,2.6µM*
Cc1cnc(-n2ncc(C(=O)N(C)CC3COCCO3)c2C2CC2)nc1-c1cccs1 (configuration not stated),i,nt,nt,nt,nt,nt
NC(N)=N/N=C/c1cccc([N+](=O)[O-])c1O,i,-30%,12%,12%,i,i
CCN(CC)CCNC(=O)c1ccc2c(c1NCCO)C(=O)c1ccccc1C2=O,7.9µM*,nt,?,?,?,7.3µM*
Cc1ccsc1/C=C1\SC(=S)N(CC2CCCO2)C1=O (configuration not stated),i,39%,?,12%,i,i
c1ccc2c(c1)nc(NCc1ccc3c(c1)OCO3)n2CCN1CCOCC1,i,-1%,-7%,0%,i,i
CCc1ccc(CNC(=O)c2c3c(nc4ccccc24)C(=O)N(C2CCCCC2)C3)cc1,nt,nt,nt,nt,i,13µM*
CCN(CC)c1ccc(C(=O)OCC(=O)Nc2cccc(S(=O)(=O)NC3=NCCCCC3)c2)cc1,i,9%,2%,9%,?,21µM*
